Screening results as filed in PubChem BioAssay.
PMP22 txn: Cell-based coincidence reporter assay to measure PMP22 gene transcription in S16 Pmp22-F2sN cells - Primary screen. S16 Pmp22-F2sN Schwann cells, FLuc/NLuc coincidence luminescence, 24 h. Potency, µM (doses to about 57.5 µM), without a hit: at the top dose activity change, negative = inhibition, usual class: inhibitors. 43,000 tested, 2% active; active means clear falling dose curves in both reporters; inconclusive means both reporters move, but less clearly or upward; inactive means either reporter flat; the % is the NLuc reporter signal; further: potency means the concentration at half of the fitted maximal effect; on the % scale 0 is the no-effect control and ±100 the full control effect
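Schwann cells carrying the coincidence reporter were exposed to library compounds for 24 h at 37C, then lysed and read for FLuc and, after quenching, NLuc luminescence on a CCD imager.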
mTORC1 inh: Acumen qHTS Assay for Inhibitors of the mTORC1 Signaling Pathway in MEF (Tsc2-/-, p53-/-) Cells: Sytravon; Tsc2-/- p53-/- MEF, phospho-rpS6 immunofluorescence/PI, 24 h; Potency, µM (doses to about 38.3 µM), without a hit: at the highest dose activity change, negative = inhibition, actives largely listed as inhibitors; 44,000 tested, 0.78% active; AID 493208, 2011;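 further: potency means the concentration at half of the fitted maximal effect; plate controls were DMSO for no effect and rapamycin for full effect; nearly all actives have a fitted effect of over 50% in size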
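Compounds act on Tsc2-/-, p53-/- fibroblasts carrying an empty vector for 24 h before fixation and dual staining for phospho-S6 and DNA (propidium iodide). Values are percentages of cells above a rapamycin-defined pS6/PI threshold.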
p53null 32C kill: qHTS Screen for Compounds that Selectively Target Cancer Cells with p53 Mutations: Cytotoxicity of p53 Null Cells at the Permissive Temperature. Potency, µM (doses to about 46.1 µM), for inactives: top-dose activity change, negative = cytotoxicity, most hits filed as cytotoxic. AID 903, 2007. 55,000 tested, 0.62% active. H1299-neo p53 null cells, ATP luminescence, 24 h, 32C;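 further: potency means the concentration at half of the fitted maximal effect; 0% = DMSO only and -100% = full killing by 100 µM tamoxifen; nearly all actives have a fitted effect of over 55% in size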
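H1299-neo (p53 null) cells, 600/well, treated 24 h at 32C with compound up to 46 uM; ATPlite luminescence viability, normalized to DMSO and 100 uM tamoxifen; AC50 by Hill fit.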
S16 F2sN tox: Cell viability qHTS assay in S16 Pmp22-F2sN cells; 43,000 tested, 0.48% active; S16 Pmp22-F2sN Schwann cells viability, CellTiter-Glo, 24 h; Potency, µM (doses to about 57.5 µM), for the others: at the top dose activity change, negative = cytotoxicity, usual class: cytotoxic; further: potency means the concentration at half of the fitted maximal effect; on the % scale 0 is the no-effect control and ±100 the full control effect; nearly all actives have a fitted effect of over 65% in size
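S16 Pmp22-F2sN Schwann cells (500-1,000/well) in phenol-red-free DMEM with 10% FBS received 23 nL compound by pin tool for 24 h at 37 °C. Viability was then read as CellTiter-Glo luminescence after 15 min at room temperature.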
p53null 39C tox: qHTS Screen for Compounds that Selectively Target Cancer Cells with p53 Mutations: Cytotoxicity of p53 Null Cells at the Nonpermissive Temperature; H1299 p53-null (neo) cells, 39C, ATPlite viability, 24 h; 55,000 tested, 0.97% active; Potency, µM (highest dose often 46.1 µM), for the others: at the top dose activity, negative = cell killing, usual class: cytotoxic;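 further: potency means the concentration at half of the fitted maximal effect; 0% = DMSO only and -100% = full killing by 100 µM tamoxifen; nearly all actives have a fitted effect of over 50% in size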
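Concentration-response (up to 46 uM) was run for 24 h at the nonpermissive 39C on H1299-p53A138V or H1299-neo cells. ATP content was measured with ATPlite luminescence. AC50 values were Hill-modeled after normalizing between DMSO and 100 uM tamoxifen killing.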
NLuc saturating: Biochemical NLuc saturation counterscreen for small molecule modulators of PMP22 gene expression - Nano-Glo assay. shares compounds with PMP22 txn. Secreted NLuc enzyme (filtered S16 cell medium), Nano-Glo luminescence. Potency, µM (top dose mostly 57.5 µM), without a hit: at the top dose activity change, negative = inhibition, usual class: inhibitors. 690 tested, 4% active. AID 1508638, 2021; further: potency means the concentration at half of the fitted maximal effect; on the % scale 0 is the no-effect control and ±100 the full control effect
NLuc Km ctr: Biochemical coelenterazine-based NLuc counterscreen for small molecule modulators of PMP22 gene expression - Km assay; shares compounds with PMP22 txn; secreted NLuc enzyme, coelenterazine luminescence, Km conditions; Potency, µM (top dose mostly 57.5 µM), for inactives: at the highest dose activity change, negative = inhibition, usual class: inhibitors; 690 tested, 5% active; AID 1508639, 2021; further: potency means the concentration at half of the fitted maximal effect; on the % scale 0 is the no-effect control and ±100 the full control effect
FLuc ctr PMP22: Biochemical FLuc counterscreen for small molecule modulators of PMP22 gene expression; shares compounds with PMP22 txn; purified P. pyralis FLuc, luminescence, 10 min; Potency, µM (titrated, usually from 57.5 µM), inactives show at the highest dose activity, negative = inhibition, hits mostly inhibitors; 690 tested, under 10 active; further: % of control where 0% means no effect
Target sequence (P08659 whole entry, looked up): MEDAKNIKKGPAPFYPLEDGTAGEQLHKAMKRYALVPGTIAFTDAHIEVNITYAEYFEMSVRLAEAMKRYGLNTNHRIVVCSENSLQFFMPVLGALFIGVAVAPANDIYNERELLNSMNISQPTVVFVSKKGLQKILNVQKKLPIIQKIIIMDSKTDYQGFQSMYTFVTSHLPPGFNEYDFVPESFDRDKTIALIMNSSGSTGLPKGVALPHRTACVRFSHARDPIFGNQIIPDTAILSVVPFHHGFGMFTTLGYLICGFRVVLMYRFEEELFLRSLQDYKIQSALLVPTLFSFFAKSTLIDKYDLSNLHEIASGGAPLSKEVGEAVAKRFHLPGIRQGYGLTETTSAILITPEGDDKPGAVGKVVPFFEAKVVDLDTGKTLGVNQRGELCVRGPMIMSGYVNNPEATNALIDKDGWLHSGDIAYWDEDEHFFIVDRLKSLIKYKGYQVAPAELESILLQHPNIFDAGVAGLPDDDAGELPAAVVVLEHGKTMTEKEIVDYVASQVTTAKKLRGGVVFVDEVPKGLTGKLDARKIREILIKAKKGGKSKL
S16 F2sN tox cnf: Cell viability qHTS assay in S16 Pmp22-F2sN cells - Confirmatory screen; shares compounds with PMP22 txn; S16 Schwann cells viability, CellTiter-Glo ATP luminescence, 24 h; Potency, µM (titrated, usually from 57.5 µM), inactives show top-dose activity change, negative = viability loss, actives largely listed as cytotoxic; 690 tested, 7% active; further: potency means the concentration at half of the fitted maximal effect; on the % scale 0 is the no-effect control and ±100 the full control effect
PMP22 txn conf: Cell-based coincidence reporter assay to measure PMP22 gene transcription in S16 Pmp22-F2sN cells - Confirmatory screen; shares compounds with PMP22 txn; S16 Schwann cells Pmp22-F2sN, dual luciferase, 24 h; 690 tested, 22% active; Potency, µM (top dose mostly 57.5 µM), for inactives: at the top dose activity change, negative = inhibition, actives largely listed as inhibitors; AID 1508646, 2021; active means clear falling dose curves in both reporters; inconclusive means both reporters move, but less clearly or upward; inactive means either reporter flat; the % is the FLuc reporter signal; further: potency means the concentration at half of the fitted maximal effect
PMP22 prot conf: Cell-based HiBiT reporter assay to measure PMP22 protein expression in S16 Pmp22-HiBiT cells - Confirmatory screen | shares compounds with PMP22 txn | S16 Schwann cells Pmp22-HiBiT, luminescence, 48 h | Potency, µM (top dose mostly 27.9 µM), for the others: at the top dose activity change, negative = inhibition, hits mostly inhibitors | 95 tested, under 10 active | AID 1508647, 2021
Target sequence (P25094 whole entry, looked up): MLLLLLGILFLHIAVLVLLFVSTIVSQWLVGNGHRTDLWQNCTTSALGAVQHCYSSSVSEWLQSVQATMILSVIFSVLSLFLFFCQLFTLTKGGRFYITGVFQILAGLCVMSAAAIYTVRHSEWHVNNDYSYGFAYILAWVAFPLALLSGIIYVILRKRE
* marks the source's active call; other numbers are inactive results; ? = inconclusive; . = not tested or not shown. Most compounds without a hit are left out; they make up all but 3.2% or so of the library. Unless noted, the call rests on the fitted dose curve; in most records, active means well fitted curve in the direction sought with a large enough effect; inconclusive means small, poorly fitted or top-dose-only effect, or another doubt; inactive means no such curve, though single readings can be large; an effect the other way counts as inactive or inconclusive.

SMILES	PMP22 txn	mTORC1 inh	p53null 32C kill	S16 F2sN tox	p53null 39C tox	NLuc saturating	NLuc Km ctr	FLuc ctr PMP22	S16 F2sN tox cnf	PMP22 txn conf	others
O=c1oc2ccccc2cc1-c1cn2cc(Cc3ccc(Br)cc3)sc2n1	?	-13%	7%	-1%	?	3%	0%	-2%	1%	?
COc1ccccc1NC(=O)CSc1nc2nccnc2c(=O)n1CCc1c[nH]c2ccccc12	13µM*	1%	-3%	-16%	0%	?	?	-15%	7%	?
COCCNC(=O)c1cccc(Nc2nc3ccccc3n3nnnc23)c1	11µM*	0%	-20%	1%	34%	-14%	?	1%	-18%	-30%
Cc1ccc(-c2csc(-c3cc4c([nH]c3=O)CC(c3ccccc3)CC4=O)n2)cc1 (stereo not given)	6.3µM*	?	30%	-18%	-4%	-16%	-5%	8%	?	-32%
CCN(CC)CCOC(=O)c1ccc(NC(=O)Cn2ncc3c([nH]c4ccc(C)cc43)c2=O)cc1	10µM*	6%	3%	?	-27%	-5%	-2%	4%	15µM*	13µM*
Cc1ccc(CSc2nnc(-n3c(=O)c(C#N)cc4c(=O)n5cccc(C)c5nc43)s2)cc1	?	-3%	0%	3%	-20%	.	.	.	.	.
CCOC(=O)c1c(C)oc2nc(C)nc(NCCc3ccc(OCC)cc3)c12	14µM*	6%	-4%	-27%	10%	?	?	-10%	-11%	?
CCOc1ccc2nc(N3CCCC(C(=O)NCCc4ccc(SC)cc4)C3)sc2c1 (stereo not given)	?	-5%	-7%	-11%	-7%	.	.	.	.	.
CCOc1ccccc1CNC(=O)CSc1nnc(C)c2c(C)n(-c3ccccc3)nc12	-27%	-12%	6%	0%	10%	.	.	.	.	.
CN1CCc2c(sc(NC(=O)CSc3ccccc3)c2-c2nc3ccccc3s2)C1	?	?	-16%	2%	?	.	.	.	.	.
CCc1ccccc1NC(=O)Cn1c(=O)n(Cc2ccco2)c(=O)c2sc3ccccc3c21	?	5%	1%	4%	3%	.	.	.	.	.
CCOC(=O)N1CCN(Cc2nc3cc(NC(=O)c4ccc([N+](=O)[O-])cc4)ccc3n2C(C)C)CC1	14µM*	?	-15%	-25%	4%	?	19µM*	-7%	?	?
Cc1c(Cl)cccc1NC(=O)Cn1c(=O)n(Cc2ccco2)c(=O)c2sc3ccccc3c21	13µM*	-10%	0%	1%	-16%	-3%	9%	3%	-38%	15µM*
COc1ccc(-n2cc(C(=O)OCc3ccc(F)c(F)c3)c3ccccc3c2=O)cc1	?	-5%	-19%	3%	2%	.	.	.	.	.
Cc1ccc(S(=O)(=O)C(CNS(=O)(=O)c2ccc(F)c(C(F)(F)F)c2)c2ccco2)cc1 (stereo not given)	14µM*	?	6%	?	-13%	-1%	?	4%	-1%	-12%
O=C(NCCc1ccc(Cl)cc1)c1ccc(Cn2c(=O)[nH]c3ccccc3c2=O)cc1	3.2µM*	-19%	15%	-23%	4%	-3%	-2%	-9%	-30%	?
Cc1cccc(C)c1Nc1sc(C(=O)c2ccccc2)c(N)c1S(=O)(=O)c1ccccc1	6.7µM*	-11%	29%	-1%	-16%	-10%	-2%	7%	-13%	?
Cn1c(=O)n(-c2ccc3c(c2)OCO3)c2nc(-c3ccc(Cl)cc3)nc(C(N)=O)c21	?	-2%	-2%	23%	0%	-4%	-1%	4%	-9%	-27%
COc1nnc(-c2ccc(N3CCCCC3)c(NC(=O)c3ccc(Cl)cc3)c2)c2ccccc12	15µM*	0%	-5%	3%	-16%	?	0%	4%	-8%	?
COc1ccc(NC(=O)c2ccc3c(c2)c(C)c(C)n3Cc2ccc(F)cc2)cc1	15µM*	?	1%	-18%	?	-17%	-3%	-28%	-9%	0%
CCCCNC(=O)C1CCN(S(=O)(=O)CCC)CC1	1%	1%	-2%	-4%	6%	.	.	.	.	.
CC(C)C(=O)NCC1(N(C)C)CCCCC1	8%	0%	-4%	1%	-20%	.	.	.	.	.
COc1ccc(-c2cc(C(F)(F)F)nc(S(C)(=O)=O)n2)cc1	20µM*	15µM*	?	?	?	-16%	14µM*	-9%	?	16µM*	PMP22 prot conf=4%
